The results in this text go back to PubChem BioAssay (Tox21).

Structures are written as SMILES. A number with no mark means an inactive call. Calls follow the shape of the dose curve; as a rule, active = well fitted curve in the direction sought with a large enough effect in the repeat runs; inconclusive = weak or mixed curves; inactive = flat fitted curve, though single readings scatter.
% is scaled to controls: 0 for no effect and ±100 for the full control effect.

The experiment in a line: qHTS assay to test for compound auto fluorescence at 460 nm (blue) in HEK293 cells (AID 720678). As to conditions: blue autofluorescence 405/460 nm; series mostly up to 91.3 µM; fluorescence, % of triamterene: at the top concentration. The text has this: National Center for Advancing Translational Sciences [NCATS]
NIH Chemical Genomics Center [NCGC]
U.S. Environmental Protection Agency [EPA]
National Institutes of Environmental Health Sciences [NIEHS]
National Toxicology Program [NTP]
U.S. Food and Drug Administration [FDA]
Compound auto fluorescence often interferes with screening of the compound library against various biological targets and signaling pathways. Some of these compounds may have fluorophoric properties. Such properties may interfere with the assay outputs resulting in false positives and/or negatives. To decrease such complications and ensure the compound activities are relevant in terms of biological response, the Tox21 10K compound library was screened for auto fluorescence.
From the fluorophores used as reporter signals in our screening assays, the auto fluorescence equivalencies of compounds against three fluorophores have been evaluated: Triamterene, Fluorescein and Rose Bengal sodium for blue, green and red fluorescence, respectively. The fluorescence intensities were measured using Excitation/Emission wavelengths at 405/460nm, 485/535nm and 540/590nm for blue, green and red labels, respectively. This assay includes the blue fluorescence data.
Tox21 Assay Protocol Summary:
2,000 HEK293 cells in 5 uL of culture medium containing 10% dialyzed FBS per well were dispensed into black wall/clear bottom 1536-well plates using a Multidrop Combi Dispenser (Thermo Scientific). The assay plates were incubated for 4-5 hr at 37C to allow cell attachment to the well bottom, followed by the transfer of 23 nL compound or DMSO vehicle by a pintool work station (Kalypsys, San Diego, CA). After the assay plates were incubated overnight at 37C and 5% CO2, fluorescence intensities in the assay plates were measured by an Envision (PerkinElmer, Shelton, CT) plate reader using three labels for measuring blue, green and red fluorescence at […] 460, 535 and 590nm respectively.
For orientation: qHTS replaces the single test concentration by a dilution series.
Regarding `Oc1ccc2c(c1)OCO2`, the “fluorescence, % of triamterene” value was -0.314%.
Under `CC(=O)/C(C)=C/C1C(C)=CCCC1(C)C` (stereo not given) stands 0.0236%.
Regarding `NCCCN(CCO)CCO`, the “fluorescence, % of triamterene” value was 0.315%.
In the case of `O=C(Cl)c1ccc([N+](=O)[O-])cc1`, the “fluorescence, % of triamterene” value is -0.16%.
Under `CCCCCCCCCC(=O)OCC` stands 0.17%.
In the case of `N#CCc1cccc(C(F)(F)F)c1` it was -0.0164%; in that of `CCOC(=O)CC(C)C`, 0.255%; in that of `CNS(=O)(=O)Cc1ccc2[nH]cc(CCN(C)C)c2c1`, 0.092% [at 46 µM].
Regarding `CC(Cc1cccc(C(F)(F)F)c1)NCCOC(=O)c1ccccc1` (stereo not given), the “fluorescence, % of triamterene” value was 0.0449% [at 46 µM].
Take `CC(C)CC=O`: the “fluorescence, % of triamterene” value is -0.136%.
In the case of `Cc1ccc(C(C)c2ccc(C)c(C)c2)cc1C` it was 0.0207%.
On to `Nc1nc(N)c(-c2ccccc2)s1`, for which the “fluorescence, % of triamterene” value is -0.0395% [at 46 µM].
Consider `CN1CCC[C@@H]1c1cccnc1`, for which the “fluorescence, % of triamterene” value was 0.015% [at 46 µM].
For the compound `CN(C)CC/C=C1\c2ccccc2COc2ccccc21`, the “fluorescence, % of triamterene” value was 0.144% [at 46 µM].
In the case of `CN(C(=O)CCCOc1ccc2[nH]c(=O)ccc2c1)C1CCCCC1` it was 0.0368% [at 46 µM]; in that of `Cc1ccccc1N=Nc1ccc(N=Nc2c(O)ccc3ccccc23)c(C)c1`, 0.0867% [at 46 µM]; in that of `O=C(O)c1cccc(N(Cc2cccnc2)c2ccc(OC(F)F)c(OC(F)F)c2)c1`, 0.144%.
Under `COC(=O)CSc1cc(N=c2sc(=O)n3n2CCCC3)c(F)cc1Cl` stands -0.0185%; under `CCCCOC(=O)/C=C\C(=O)OCCCC`, -0.0844% [at 95.7 µM].
As for `CCN(CC)CCOc1ccc2c(c1)C(=O)c1cc(OCCN(CC)CC)ccc1-2`, the “fluorescence, % of triamterene” value was -0.225% [at 46 µM].
Under `CCCCCCCCCCCCCCC1CO1` (stereo not given) stands -0.0008%; under `CCN(CCO)CCCC(C)Nc1ccnc2cc(Cl)ccc12` (stereo not given), -0.0203% [at 46 µM]; under `CC(=O)OC/C=C/c1ccccc1`, 0.0433%.
Take `CC(C)CCCCCCOC(=O)c1ccc(C(=O)OCCCCCCC(C)C)c(C(=O)OCCCCCCC(C)C)c1`: the “fluorescence, % of triamterene” value is 0.0402%.
In the case of `O=C=NC1CCC(CC2CCC(N=C=O)CC2)CC1` (stereo not given) it was -0.0369%; in that of `CCC(=O)OC(C)(C)C1CC=C(C)CC1` (stereo not given), -0.0095%; in that of `NC1CCN(c2nc3c(cc2F)c(=O)c(C(=O)O)cn3-c2ccc(F)cc2F)C1` (stereo not given), 0.188% [at 46 µM].
`C[Si](C)O[Si](C)(C)O[Si](C)(C)O[Si](C)C`: the “fluorescence, % of triamterene” value is 0.133%.
In the case of `CCCCOc1cc(C(=O)OCCN(CC)CC)ccc1N` it was 0.0068% [at 18.6 µM]; in that of `O=C(CCN1CCN2CCCC2C1)N1c2ccccc2Sc2ccc(Cl)cc21` (stereo not given), 0.147% [at 46 µM]; in that of `CC[C@]12CCCN3CCc4c(n(c5ccccc45)C(=O)C1)[C@@H]32`, 0.0203% [at 18.6 µM].
In the case of `CCCCCCCCC(CO)CCCCCC` (stereo not given) it was 0.0065%; in that of `COc1ccc2[nH]c(S(=O)Cc3ncc(C)c(OC)c3C)nc2n1` (stereo not given), 0.233% [at 46 µM].
For the compound `O=S1(=O)c2cccc3cccc(c23)N1CCCN1CCN(c2ccc(F)cc2)CC1`, the “fluorescence, % of triamterene” value is 1.98% [at 46 µM].
As for `CC[C@H](C)[C@@H](C(=O)O)n1sc2ccccc2c1=O`, the “fluorescence, % of triamterene” value was 0.775%.
In the case of `O=C(O)C1CCC(C(=O)O)CC1` (stereo not given) it was -0.273%; in that of `CCN(CC)CCc1nc(-c2ccccc2)no1`, -0.138% [at 18.6 µM].
Under `COC(=O)C(C)=O` stands 0.0615%.
In the case of `COc1ccccc1OC(=O)Oc1ccccc1OC`, the “fluorescence, % of triamterene” value was 0.0103% [at 46 µM].
In the case of `CC(C)(C)C(=O)OCOP(=O)(COCCn1cnc2c(N)ncnc21)OCOC(=O)C(C)(C)C`, the “fluorescence, % of triamterene” value is -0.275% [at 46 µM].
